From the supplement of paper PMC10105736

Tested on: cpb
Assay: MAPPIT interaction score (arbitrary units); higher = stronger binary interaction signal, active = hit call of the paper
Settings: MAPPIT configuration: N-C; pair source set: Lit-BM-16;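 active = MAPPIT score above the 99th percentile of random reference set scores in the same batch; inactive = at or below it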
Protocol: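 MAPPIT in HEK293T cells: Drosophila bait and prey ORFs (from the FlyBi ORF collection) were co-transfected in quadruplicate, with two wells stimulated by erythropoietin. Interaction-dependent JAK-STAT activation was read out with a STAT-responsive firefly luciferase reporter. Positive calls use the 99th percentile of random reference set (RRS) scores within each batch […]. Batches Dvs01 and Dvs02 used the N-N configuration and Dvs04 the N-C configuration. Pairs come from FlyBi screens, CuraGen, DPiM, Finley Y2H, Lit-BM-16, Lit-BS-16 and RRS.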
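Note: HEK293T cells with Epo stimulation, STAT-responsive firefly luciferase reporter, fold induction versus unstimulated cells divided by the larger fold induction of two negative controls lacking either bait or prey.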

Sequence of cpa (chain, as listed by the source): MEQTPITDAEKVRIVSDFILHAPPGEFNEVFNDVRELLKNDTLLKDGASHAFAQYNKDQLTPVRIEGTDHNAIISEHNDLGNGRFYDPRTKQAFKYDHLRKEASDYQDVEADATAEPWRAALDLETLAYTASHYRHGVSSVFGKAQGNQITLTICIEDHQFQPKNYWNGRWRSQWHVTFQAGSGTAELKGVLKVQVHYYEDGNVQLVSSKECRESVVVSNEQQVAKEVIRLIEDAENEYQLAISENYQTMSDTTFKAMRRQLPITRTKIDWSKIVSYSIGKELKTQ

Substance	MAPPIT interaction score
cpa	4.39 (active)

Same assay, conditions: MAPPIT configuration: N-N; pair source set: Lit-BM-16

Substance	MAPPIT interaction score
cpa	6.04 (active)
